Compound activity (PubChem BioAssay)
In the library only some 12% were active in any assay of this set; here they are far more common.
JMJD2A Tudor – qHTS Assay for Inhibitors of JMJD2A-Tudor Domain; AlphaScreen JMJD2A-Tudor / H3K4me3 peptide binding; Potency, µM (top dose mostly 114 µM), without a hit: at the highest dose activity change, negative = inhibition, hits mostly inhibitors; 4.4% of 390,000 active; AID 504339, 2011; further: on the % scale 0 is the no-effect control and ±100 the full control effect; nearly all actives have a fitted effect of over 50% in size
Sfp PPTase inh – qHTS Assay for Inhibitors of Bacillus subtilis Sfp phosphopantetheinyl transferase (PPTase). 4'-phosphopantetheinyl transferase ffp (Bacillus subtilis), Q9F4F7. Biochemical Sfp PPTase activity, qHTS. Potency, µM, without a hit: largest response in the series, negative = inhibition, hits mostly inhibitors. 3.5% of 310,000 active. AID 1490, 2009;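 further: the enzyme is Sfp with the accession as filed and its product quenches rhodamine fluorescence; 0% = enzyme reaction without inhibitor and -100% = no enzyme wells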
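Buffer: 50 mM Hepes-Na pH 7.6, 10 mM MgCl2, 0.01% Nonidet P-40, 0.01% BSA. Enzyme 15 nM, pre-exposed to compound 15 min; substrates then added and fluorescence change tracked over 30 min.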
PLK1 PBD inh – qHTS for Inhibitors of PLK1-PDB (polo-like kinase 1 - polo-box domain): Primary Screen; Plk1 PBD binding of FITC phosphopeptide, fluorescence polarization; Potency, µM, inactives show max response, negative = inhibition, usual class: inhibitors; 2.8% of 360,000 active; further: series mostly up to about 57 µM; on the % scale 0 is the no-effect control and ±100 the full control effect; nearly all actives have a fitted effect of over 65% in size
BAZ2B block – qHTS Assay for Inhibitors of BAZ2B; AlphaScreen BAZ2B-H3K14Ac peptide displacement; 4.4% of 360,000 active; Potency, µM (series often up to 114 µM), without a hit: top-dose activity change, negative = inhibition, hits mostly inhibitors; AID 504333, 2011; further: on the % scale 0 is the no-effect control and ±100 the full control effect; nearly all actives have a fitted effect of over 60% in size
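Compounds, titrated to a top concentration of 110 uM, were incubated 30 min at room temperature with preformed BAZ2B/acetyl-K14 H3 peptide complex (50 nM each). Proximity signal was measured by AlphaScreen after 20 min with beads.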
HP1b binding inh – HTS for Inhibitors of HP1-beta Chromodomain Interactions with Methylated Histone Tails; Chromobox protein homolog 1 (Homo sapiens), P83916; AlphaScreen HP1-beta / biotin-H3K9me3 peptide binding; Potency, µM (series often up to 114 µM), without a hit: at the top dose activity change, negative = inhibition, actives largely listed as inhibitors; 0.56% of 390,000 active; AID 540317, 2011; further: nearly all actives have a fitted effect of over 70% in size
Target sequence (P83916 whole entry, looked up): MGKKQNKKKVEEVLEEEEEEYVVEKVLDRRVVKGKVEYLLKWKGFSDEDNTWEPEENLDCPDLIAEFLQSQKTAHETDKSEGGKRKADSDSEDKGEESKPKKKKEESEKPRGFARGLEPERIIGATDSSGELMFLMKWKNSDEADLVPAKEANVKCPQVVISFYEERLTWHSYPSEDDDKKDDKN
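AlphaScreen: HP1-beta (50 nM) preformed 30 min with biotin-H3(1-18)K9me3 peptide (50 nM) in PBS pH 7.4, 0.01% Tween-20. Compound added for 30 min at RT, then streptavidin donor/nickel chelate acceptor beads (10 ug/mL) for 30 min.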
G9a inh – qHTS Assay for Inhibitors of Histone Lysine Methyltransferase G9a; Histone-lysine N-methyltransferase EHMT2 (Homo sapiens), Q96KQ7; G9a H3K9 monomethylation, AlphaScreen, 2 h; Potency, µM (titrated, usually from 102 µM), for inactives: top-dose activity, negative = inhibition, actives largely listed as inhibitors; 8.8% of 350,000 active; AID 504332, 2011; further: on the % scale 0 is the no-effect control and ±100 the full control effect; nearly all actives have a fitted effect of over 75% in size
Target sequence (Q96KQ7 913-1193 limits assumed): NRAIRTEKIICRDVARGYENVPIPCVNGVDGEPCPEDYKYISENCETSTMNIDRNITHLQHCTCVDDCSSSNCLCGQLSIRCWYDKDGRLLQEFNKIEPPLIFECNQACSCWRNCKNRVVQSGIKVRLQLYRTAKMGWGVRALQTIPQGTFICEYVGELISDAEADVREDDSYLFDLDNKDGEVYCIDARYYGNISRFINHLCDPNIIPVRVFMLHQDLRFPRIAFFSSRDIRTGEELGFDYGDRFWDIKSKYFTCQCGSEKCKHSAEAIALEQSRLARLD
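Quantitative HTS format: methyltransferase activity on a biotin-tagged H3K9 peptide is measured by AlphaScreen, using a rabbit anti-monomethyl-H3K9 antibody with streptavidin donor and anti-IgG acceptor beads. Final levels are 20 nM enzyme, 500 nM peptide, 20 uM SAM; 2 h RT.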
Starred values were filed as active, the others as inactive; [ ] = dose if it differs, or a comment. The call rests on the fitted dose curve; in most records, active means well fitted curve in the direction sought with a large enough effect; inconclusive means small, poorly fitted or top-dose-only effect, or another doubt; inactive means no such curve, though single readings can be large; an effect the other way counts as inactive or inconclusive. Potency means the concentration at half of the fitted maximal effect.

How did CC(=O)Nc1ccc(S(=O)(=O)NC2(C(F)(F)F)C(=O)Nc3c2c(=O)[nH]c(=O)n3-c2cccc(Cl)c2)cc1 (centres undefined) do in these assays?
JMJD2A Tudor: -10.1%; BAZ2B block: inconclusive; HP1b binding inh: 21.3%; G9a inh: -2.4%[59 µM]

What do the screens show for `Cc1ccc(F)cc1NC(=O)CSCc1nc2sc(C)c(C)c2c(=O)[nH]1`?
JMJD2A Tudor: -22.3%; PLK1 PBD inh: inconclusive; BAZ2B block: -2.2%; HP1b binding inh: 12.2%; G9a inh: 39.8µM*

How did CC(=O)c1c(N2CCN(C)CC2)[nH]c(-c2ccccc2)nc1=S do in these assays?
JMJD2A Tudor: 79.4µM*; Sfp PPTase inh: -17.6%; PLK1 PBD inh: -12.1%; BAZ2B block: inconclusive; HP1b binding inh: -3.6%; G9a inh: 13.9%[0.0925 µM]

How did Cc1ccc2nsnc2c1S(=O)(=O)Nc1cccc2nsnc12 do in these assays?
JMJD2A Tudor: -22.9%; Sfp PPTase inh: -9.1%; PLK1 PBD inh: -10.1%; BAZ2B block: -37.9%; HP1b binding inh: 14.6%; G9a inh: 44.7µM*

Results for O=c1cc(OCc2ccccc2)cc[nH]1 ?
JMJD2A Tudor: 11.2µM*; PLK1 PBD inh: 0.6%; BAZ2B block: 2.82µM*; HP1b binding inh: 8.91µM*; G9a inh: inconclusive

How did CC1(C)CC(=O)C2=C(C1)NC(Nc1nc3ccccc3o1)=NC21CCCC1 do in these assays?
JMJD2A Tudor: inconclusive; Sfp PPTase inh: 12.5%; PLK1 PBD inh: 26.7µM*; BAZ2B block: 3.9%; HP1b binding inh: -10.3%; G9a inh: 12.2%[59 µM]

What do the screens show for `CCOC(=O)NNc1ccccc1`?
JMJD2A Tudor: -11.0%; Sfp PPTase inh: 10.3%; PLK1 PBD inh: -12.3%; BAZ2B block: -3.0%; HP1b binding inh: 4.2%

How did CCN(CC(=O)Nc1c(F)cccc1F)C(=O)Cc1ccc2c(c1)OCCO2 do in these assays?
JMJD2A Tudor: -12.3%; PLK1 PBD inh: -4.7%; BAZ2B block: -6.5%; HP1b binding inh: 37.8%; G9a inh: 13.0%[12.7 µM]

How did CC1(C)OCC(CSC2=C(SCC3COC(C)(C)O3)C(=O)c3ncccc3C2=O)O1 (centres undefined) do in these assays?
Sfp PPTase inh: 1.26µM*

What do the screens show for `COc1cccc(C2=CC(c3ccccc3O)NC(C)(C)N2)c1` (centres undefined)?
JMJD2A Tudor: -14.6%[57.1 µM]; HP1b binding inh: 4.4%[57 µM]

Results for CC1C(=O)C(C)C(c2cccc(Br)c2)NC1c1cccc(Br)c1 (centres undefined) ?
JMJD2A Tudor: 19.6%; Sfp PPTase inh: -13.9%; PLK1 PBD inh: -4.1%; BAZ2B block: 4.2%; HP1b binding inh: 38.3%; G9a inh: 9.2%

Results for COc1ccccc1NC(=O)CN1C(=O)CCSc2ccccc21 ?
JMJD2A Tudor: -1.8%; BAZ2B block: 4.3%; HP1b binding inh: 25.2%; G9a inh: 9.0%[59 µM]

What do the screens show for `CCC(C)C(NC(=O)c1ccccc1NC(=O)c1ccccc1)C(=O)O` (centres undefined)?
JMJD2A Tudor: -6.6%[11.4 µM]; Sfp PPTase inh: -20.8%; PLK1 PBD inh: 26.7µM*; BAZ2B block: -12.0%; HP1b binding inh: 0.5%; G9a inh: -18.7%

How did CCOc1ccc(CCNC(=O)c2cc3c(s2)-c2ccccc2OC3)cc1OCC do in these assays?
JMJD2A Tudor: inconclusive; BAZ2B block: 6.4%; HP1b binding inh: 23.9%; G9a inh: -4.0%[59 µM]

Results for COc1ccc(-c2nc3c4ccccc4n(CC(=O)N4CCN(c5ccc(F)cc5)CC4)c(=O)n3n2)cc1 ?
JMJD2A Tudor: -11.7%; BAZ2B block: 14.9%; HP1b binding inh: 71.4%; G9a inh: -3.0%[59 µM]

How did Brc1ccccc1CN1CCN(Cc2c[nH]c3ccccc23)CC1 do in these assays?
JMJD2A Tudor: 0.794µM*; PLK1 PBD inh: -2.0%; HP1b binding inh: 39.8µM*

Results for CCCN(C)C1CN(Cc2cn(Cc3ccc(OC)cc3)nn2)S(=O)(=O)C1 (centres undefined) ?
PLK1 PBD inh: -4.3%

Results for COc1ccc(N=C2C(=Nc3ccc(OC)cc3)N(c3ccc(OC)cc3)C(=S)N2c2ccccc2)cc1 ?
JMJD2A Tudor: inconclusive; Sfp PPTase inh: -4.0%; PLK1 PBD inh: 0.4%; BAZ2B block: 2µM*; HP1b binding inh: inconclusive; G9a inh: inconclusive

How did CCc1ccccc1NC(=O)CSc1nc(-c2ccccc2)nn1C(=O)c1cccc([N+](=O)[O-])c1 do in these assays?
Sfp PPTase inh: 13.0%; BAZ2B block: 8.4%[57.1 µM]; G9a inh: 9.1%[59 µM]

What do the screens show for `O=C(Nc1ccccc1Cl)N1CCN(c2ccc3nnc(-c4ccccc4)n3n2)CC1`?
JMJD2A Tudor: -15.2%; Sfp PPTase inh: 6.0%; PLK1 PBD inh: 1.2%; BAZ2B block: -29.8%; HP1b binding inh: 26.2%; G9a inh: 50.1µM*

What do the screens show for `Cc1ccc(S(=O)(=O)Nc2ccc(N=Nc3ccc(O)cc3)cc2)cc1`?
JMJD2A Tudor: inconclusive; Sfp PPTase inh: -29.5%; PLK1 PBD inh: -7.4%; BAZ2B block: 44.7µM*; HP1b binding inh: inconclusive; G9a inh: -18.9%[59 µM]

How did COc1ccc(-c2noc(-c3cccnc3N3CCN(c4ccc(OC)cc4)CC3)n2)cc1 do in these assays?
JMJD2A Tudor: -24.2%; BAZ2B block: -17.5%; HP1b binding inh: 27.0%; G9a inh: -32.1%[59 µM]

Results for COc1ccc(Cl)cc1NC(=O)c1c(NCc2ccc(C)o2)sc2c1CCCCC2 ?
JMJD2A Tudor: inconclusive; BAZ2B block: -26.0%; HP1b binding inh: -19.3%; G9a inh: inconclusive

How did COc1ccc(S(=O)(=O)NCc2ccc(C(=O)N3CCc4ccccc4C3)cc2)cc1 do in these assays?
JMJD2A Tudor: -22.5%; Sfp PPTase inh: 7.2%; PLK1 PBD inh: -10.3%; BAZ2B block: -3.9%; HP1b binding inh: inconclusive; G9a inh: -3.7%[59 µM]

Results for CC(C)(C)C(=O)/C(C#N)=C/c1cccs1 ?
JMJD2A Tudor: -15.8%; Sfp PPTase inh: 8.5%; PLK1 PBD inh: -10.5%; BAZ2B block: -26.9%; HP1b binding inh: -4.6%; G9a inh: 2.4%
